Screening data deposited in PubChem BioAssay by National Center for Advancing Translational Sciences (NCATS).
Compounds with a hit are over-represented: about 21% of the library has one in this group of screens.
Cycloheximide cs: Cycloheximide Counterscreen for Small Molecule Inhibitors of Shiga Toxin. AID 2314, 2010. max response, %. hit rate 12% among 300,000. cell reporter, cycloheximide protein synthesis inhibition counterscreen; in the data active = max response mostly above about 13%, no sharp cut-off; inactive = mostly below about 14%; note: read at 38.3 µM for the half of the compounds with a filed dose; 0% is about no effect
SARS PLP yeast: qHTS of Yeast-based Assay for SARS-CoV PLP; S. cerevisiae expressing SARS-CoV PLpro, growth rescue; Potency, µM (top dose mostly 32.9 µM), for inactives: top-dose activity, positive = growth rescue, actives largely listed as activators; hit rate 0.19% among 330,000; AID 485353, 2010; calls by dose curve; note: potency is the fitted concentration of half-maximal effect; 0% is about no effect; nearly all actives have a fitted effect of over 55% in size
Pf growth 96h: Primary qHTS for delayed death inhibitors of the malarial parasite plastid, 96 hour incubation | P. falciparum luciferase reporter growth, 96 h | Potency, µM (highest dose often 28.7 µM), inactives show at the top dose activity change, negative = inhibition, most hits filed as inhibitors | hit rate 6.9% among 320,000 | AID 504834, 2011; note: potency is the fitted concentration of half-maximal effect; % is set by controls: 0 for no effect and ±100 for the full control effect
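Readout is luminescence from an integrated firefly luciferase in P. falciparum. Red cells, 2% hematocrit and 0.05% parasitemia final, were cultured with compound through two parasite generations (96 hours) at 37 C, 5% CO2.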
NS1 inh: qHTS Assay for Inhibitors of Influenza NS1 Protein Function; Potency, µM (highest dose often 46.1 µM), for the others: at the highest dose activity, positive = more growth; hit rate 0.4% among 270,000; AID 2326, 2010; calls by dose curve; note: potency is the fitted concentration of half-maximal effect; actives are rising curves; nearly all actives have a fitted effect of over 50% in size
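Growth recovery, yeast-based: influenza A NS1 expressed in S. cerevisiae causes slow growth, and suppressors are detected by OD600. The parent strain without NS1 is used as positive control.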
Shiga toxin inh: A qHTS for Small Molecule Inhibitors of Shiga Toxin. inhibition, % at 38.7 µM. Vero cells, Shiga toxin protein synthesis inhibition reporter. hit rate 9.2% among 290,000; in the data active = inhibition mostly above about 28%, no sharp cut-off; inactive = mostly below about 43%; note: 0% is about no effect
Pf growth 48h: Primary qHTS for delayed death inhibitors of the malarial parasite plastid, 48 hour incubation; Potency, µM (series often up to 28.7 µM), for inactives: at the highest dose activity change, negative = inhibition, actives largely listed as inhibitors; AID 504832, 2011; P. falciparum luciferase growth in erythrocytes, 48 h; hit rate 5.9% among 310,000; note: potency is the fitted concentration of half-maximal effect; % is set by controls: 0 for no effect and ±100 for the full control effect
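Growth was read as firefly luciferase luminescence after a 48 h, 37 C, 5% CO2 exposure of compounds to reporter-bearing P. falciparum cultures (0.1% parasitemia, 2% hematocrit final) in Albumax-supplemented RPMI 1640.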
* hit, by the source's call; ? = inconclusive; / = no result shown; [ ] = another dose, or the depositor's remark. Unless noted, calls come from the whole dose curve; as a rule, active = well fitted inhibition curve with a large enough effect; inconclusive = small, poorly fitted or top-dose-only effect, or another doubt; inactive = no such curve, though single readings can be large or run the other way.

SMILES | Cycloheximide cs | SARS PLP yeast | Pf growth 96h | NS1 inh | Shiga toxin inh | Pf growth 48h
CC1(C)Cc2c(sc3[nH]c(=S)n(Cc4ccco4)c(=O)c23)CO1 | 17 | 8% | 2.6µM* | 5% | 11 | -7%
COC(=O)C1=C(c2ccc(Cl)c(C(F)(F)F)c2)C[C@@H]2CC[C@H]1N2C(=O)N1CCCC1 | / | -2% | ? | / | / | 12µM*
Cc1c(C(=O)NCc2ccccn2)oc2ccccc12 | 32* | -1% | 13%[5.75 µM] | -3% | 39* | 69%
Cc1ccc2c(CC(=O)N3CCN(S(=O)(=O)c4cccs4)CC3)coc2c1 | -2 | -12% | / | -56% | 15 | -13%
CC(C)c1cc(C(C)C)c(S(=O)(=O)NNC(=O)c2ccncc2)c(C(C)C)c1 | -2 | 8% | 10% | 10% | -4 | -1%
Cc1nc2nc(-c3ccccc3)[nH]n2c(=O)c1C | 15 | 6% | / | -2% | 44 | 39%
S=C(NCc1ccccc1)N1CCn2cccc2C1c1cccnc1 (stereo not given) | -3 | 0% | 4.7µM* | / | -19 | 4.7µM*
O=c1cc(-c2ccccc2)nc(SCCOc2ccccc2Cl)[nH]1 | -4 | 0% | 7.4µM* | 2% | 24 | 7%
O=C(c1cc(COc2ccc(F)cc2Cl)on1)N1C[C@H]2CC[C@H]1C2 | 40* | -11% | ? | -43% | 66* | 10%
CCOP(=O)(OCC)C(CC)N1CCOCC1 (stereo not given) | -9 | -7% | -14% | -1% | -19 | /
Cc1nc(-c2coc3cc(C)c(N=O)c(O)c3/c2=N\N)cs1 | -1 | -3% | 61% | / | 2 | 5%
Cc1cccc(/C=C(\C(=O)C(=O)O)c2ccc3ccccc3n2)c1 | 46* | -3% | 468% | / | 62* | 223%
Cc1nnc(SCc2ccc3c(c2)OCO3)s1 | 81* | -5% | 194% | -10% | 142* | /
Clc1cccc(N2CCN(Cc3nc(-c4ccccc4)no3)CC2)c1 | 8 | -20% | 5.9µM* | -39% | 2 | 2%
O=c1cc(/C=C/c2c(F)cccc2Cl)[nH]c2ccccc12 | 54* | -12% | 6% | -12% | 63* | 0.93µM*
COc1ccc2c3c(cccc13)C(=O)N(O)C2=O | -2 | -60% | 15% | -13% | -4 | 13µM*
O=C(CC(=O)NCc1ccccc1)NCc1ccccc1 | -8 | -7% | 23% | 4% | 27 | 12%
O=C(Nc1ccc(-c2nc3ccccc3[nH]2)cc1)c1ccc(N2C(=O)CCC2=O)cc1 | -4 | -13% | -22% | 28% | -7 | -12%
CN(C)Cc1c(O)ccc2oc(Cc3ccccc3)cc12 | -1 | 3% | 15% | -11% | -6 | 0.41µM*
COc1ccc2oc(C(=O)c3ccccc3)c(N)c2c1 | 65* | -7% | 63% | -35% | 135* | 130%
CCOc1ccc(CCNC(=O)c2c(C)nn(-c3ccccc3)c2Cl)cc1OCC | -1 | -5% | 24% | -1% | -10 | 33%
O=C(Nc1ccccc1Cl)c1ccc2ccccc2c1 | 21 | 1% | ? | -2% | 11 | 24%
Cc1nc(N)sc1C(=O)N/N=C/c1ccc([N+](=O)[O-])cc1 | -2 | 0% | 20% | 0% | 0 | 16%
Cc1noc(C)c1COc1cccc(C(=O)Nc2ccc(OCc3ccccc3)cc2)c1 | 12* | 0% | -20% | -3% | 27 | -3%
CCOC(=O)Cc1csc(NS(=O)(=O)c2ccc(NC(C)=O)cc2)n1 | -2 | 0% | ? | 9% | -7 | -1%
SMILES | Cycloheximide cs | SARS PLP yeast | Pf growth 96h | NS1 inh | Shiga toxin inh | Pf growth 48h
COc1ccc2[nH]c(=O)c(C(c3nnnn3C(C)(C)C)N(Cc3ccco3)CC3CCCO3)cc2c1 (stereo not given) | 8 | 8% | 5.9µM* | -19% | -9 | 9.3µM*
Cc1ccc(C)c(S(=O)(=O)Nc2ccc3scnc3c2)c1 | 8 | -2% | -14% | 8% | -16 | -27%
Cc1cc(C(=O)COc2cccnc2[N+](=O)[O-])c(C)n1Cc1cccs1 | 43* | -1% | 19% | / | 147* | 6%
COC(=O)C1=C(C)NC(C)=C(C(=O)OC)C1/C=C/c1ccccc1 | -3 | 0% | ? | -25% | -4 | ?
O=C(COc1ccccc1)N1CCN(c2ccccc2)CC1 | -1 | -4% | 35% | 3% | 5 | -8%
C=CCn1c(COc2ccccc2)nc2ccccc21 | 29* | 7% | -13% | -49% | 44* | -3%
O=C(Nc1cccc(-c2cc3ccccc3oc2=O)c1)c1ccc(Br)o1 | -2 | -23% | ? | 20% | -2 | 26%
CCCCN(C)CCNC(=O)c1c[nH]c2ccc(S(=O)(=O)N(CC)CC)cc2c1=O | -1 | 2% | -19% | 1% | 19 | 3.7µM*
COc1ccc(O)c(C(=O)c2cnc3nc4ccccc4n3c2)c1 | 2 | -17% | 0% | -10% | -1 | 29%
OCc1cc(CO)c(O)c(CCc2ccccc2)n1 | -2 | -5% | 4.7µM* | 3% | -9 | /
COc1ccc(NC(=O)C2CCCN(c3nc(C)cc(C)n3)C2)cc1 (stereo not given) | 6 | -1% | 3% | 2% | -5 | -4%
Cc1cccc(NC(=O)CSc2nc3ccccc3nc2N2CCCC2)c1C | 5 | 6% | ? | -3% | 15 | ?
O=C(NC1CC1)c1ccc2c(c1)C1C3CCC(C3)C1C(c1ccccc1)N2 (stereo not given) | 0 | -51% | 7.4µM* | -7% | 3 | 9.3µM*
CCCn1c(O)c(N=NC(=O)c2ccco2)c2ccccc21 | 8 | -12% | ? | -42% | 53* | ?
Cc1cc(F)ccc1NC(=O)CCc1c(C)nn(-c2ccc(N3CCCCC3)nn2)c1C | -3 | 0% | 30% | -17% | -3 | 4%
Cc1nc(S/C(C(=O)O)=C2/C(=O)Nc3ccccc32)n[nH]1 | -2 | -6% | -10% | -2% | -8 | -11%
Cn1c(N)c(C(=O)COc2ccc(C#N)cc2)c(=O)n(C)c1=O | -1 | -2% | 9% | / | 3 | 5%
CCN(CC)CCNC(C(=O)OCCC(C)C)c1ccccc1 (stereo not given) | / | / | 13µM* | / | / | 17µM*
CC(C)(C)OC(=O)NCCCCCNC(=O)c1[nH]cnc1C(=O)Nc1ccon1 | / | 0% | 5.2µM* | / | / | ?
Cc1ccc(CCNS(=O)(=O)c2ccc3c(c2)NC(=O)CCS3)cc1 | -3 | -3% | 13µM* | 9% | -9 | 8%
CCCCN(C(=O)CNC(=O)c1cccs1)C(C(=O)NC1CCCC1)c1ccncc1 (stereo not given) | 28* | 0% | 17% | -3% | 46 | -30%
